# Results reported in PubChem BioAssay (Tox21).
# Where “and” joins values, the source holds several entries; their conditions need not be identical. Equal entries are not always repeated. Records with an inconclusive call do not appear. A call without a number means that no potency is given here. Some compounds were tested as several samples or in several runs, with calls that do not always agree. Calls of active or inactive are those of the source. Unless noted, calls follow the shape of the dose curve; as a rule, active = well fitted curve in the direction sought with a large enough effect in the repeat runs; inconclusive = weak or mixed curves; inactive = no such curve, though single readings can be large; an effect the other way counts as inactive or inconclusive.
# Columns and labels:
# [1] = qHTS assay to identify small molecule agonists of the sonic hedgehog signaling (Shh) pathway (AID 1259368; calls by dose curve;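 also: NIH/3T3-derived 3T3Gli1-Luc cells carrying a stable Gli1-driven firefly luciferase reporter; series mostly up to about 92 µM; nearly all actives have a fitted effect of over 15% in size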)
# Outline: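 3T3Gli1-Luc (NIH/3T3 clone, stable Gli1-Luc); 4 hr pre-incubation, then cpd in DMSO 24 hr, 37 C/5% CO2; luciferase reagent 30 min RT; luminescence.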
# [2] = qHTS assay to identify small molecule antagonists of the sonic hedgehog signaling (Shh) pathway (AID 1259369; calls by dose curve; also: nearly all actives have a fitted effect of over 45% in size; also: potency is read from the fitted curve at half-maximal effect)
# Outline: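 3T3Gli1-Luc, conditioned-medium-stimulated, 24hr cpd, 37C/5% CO2; Gli1-driven firefly Luc luminescence after 30min RT with luciferase reagent. Cells plated 4hr before cpd.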
# [3] = qHTS assay to identify small molecule agonists of the estrogen receptor beta (ER-beta) signaling pathway - cell viability counter screen (AID 1259380); also: nearly all actives have a fitted effect of over 30% in size; also: potency is read from the fitted curve at half-maximal effect
# Outline: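 HEK293T ER-beta-UAS-bla; 2% CS-FBS; 6 hr pre-plate, 16 hr cpd at 37C/5% CO2; LiveBLAzer read first, then CellTiter-Glo 30 min RT, luminescence.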
# [4] = qHTS assay to identify small molecule antagonists of the estrogen receptor beta (ER-beta) signaling pathway - cell viability counter screen (AID 1259382); also: nearly all actives have a fitted effect of over 55% in size; also: potency is read from the fitted curve at half-maximal effect;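 as to activity change, negative = cytotoxicity: HEK293T cells carrying ER-beta-UAS-bla reporter stimulated with estradiol; series mostly up to about 92 µM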
# Outline: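 Cells: ER-beta-UAS-bla HEK293T, 2,000/well, 2% CS-FBS, 6 hr settle. Cpd + E2 (1nM final), 16 hr, 37C/5% CO2. Bla FRET substrate 2 hr RT, then CellTiter-Glo 30 min RT, luminescence.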
# [5] = biological target: Estrogen receptor (Homo sapiens) (UniProt P03372); test: qHTS assay to identify small molecule agonists of the estrogen receptor alpha (ER-alpha) signaling pathway in the presence of an antagonist (AID 1259383; calls by dose curve; also: nearly all actives have a fitted effect of over 15% in size; also: potency is read from the fitted curve at half-maximal effect; as to activation: top concentration of the series differs between compounds)
# Chain of Estrogen receptor (Homo sapiens) (P03372 whole entry, looked up): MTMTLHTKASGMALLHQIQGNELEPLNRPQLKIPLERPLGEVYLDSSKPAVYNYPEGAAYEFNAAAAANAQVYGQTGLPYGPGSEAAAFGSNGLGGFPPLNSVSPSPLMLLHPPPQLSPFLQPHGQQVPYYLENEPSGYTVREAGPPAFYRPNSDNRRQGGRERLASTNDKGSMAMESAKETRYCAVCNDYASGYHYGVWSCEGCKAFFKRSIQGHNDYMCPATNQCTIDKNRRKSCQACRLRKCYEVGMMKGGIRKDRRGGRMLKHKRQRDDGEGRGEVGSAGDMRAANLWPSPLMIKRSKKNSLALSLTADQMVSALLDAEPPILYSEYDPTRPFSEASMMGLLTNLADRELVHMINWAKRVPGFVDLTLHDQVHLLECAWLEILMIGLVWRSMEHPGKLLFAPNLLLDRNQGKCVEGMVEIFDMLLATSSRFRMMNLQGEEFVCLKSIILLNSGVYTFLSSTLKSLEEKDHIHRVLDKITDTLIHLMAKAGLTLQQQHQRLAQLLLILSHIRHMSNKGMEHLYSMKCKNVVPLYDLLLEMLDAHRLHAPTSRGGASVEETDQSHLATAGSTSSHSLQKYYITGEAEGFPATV
# Outline: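 VM7Luc4E2, endog. ER-alpha + 4×ERE-luc; charcoal-stripped FBS, phenol red-free, 5 d; 24hr plating; +10.0nM ICI-182,780 (final); cpds 15 conc, 22hr, 37C/5% CO2; ONE-Glo luminescence.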
# [6] = qHTS assay to identify small molecule agonists or antagonists of the thyroid stimulating hormone receptor (TSHR) signaling pathway - wild type cell line counter screen (AID 1259384; calls by dose curve)
# Outline: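 Counter screen in untransfected Hek293: compounds (15-point titration, triplicate) plus phosphodiesterase inhibitor Ro20-1724 added after 18 h plating; 30 min RT. Intracellular cAMP via competitive d2/cryptate immunoassay, 1 h incubation.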
# [7] = qHTS assay to identify small molecule antagonists of the TGF-beta/Smad signaling pathway - cell viability counter screen (AID 1346824); also: nearly all actives have a fitted effect of over 50% in size; also: potency is read from the fitted curve at half-maximal effect
# Outline: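 Cytotoxicity counter-screen run in the same wells as the beta-lactamase Smad reporter read: CellTiter-Glo luminescence after 30 min at room temperature. HEK 293T SBE-bla cells had 5 hr compound exposure at 37 C with TGF-beta1 (0.25 ng/mL stock).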
# [8] = qHTS assay to identify small molecule agonists of the TGF-beta/Smad signaling pathway - cell viability counter screen (AID 1346829); also: nearly all actives have a fitted effect of over 45% in size; also: potency is read from the fitted curve at half-maximal effect; as to activity change, negative = cytotoxicity: top concentration of the series differs between compounds
# Outline: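 After overnight seating at 37 C and 5% CO2, reporter cells got compounds for 5 hr and FRET substrate for 2 hr; cell viability then came from CellTiter-Glo luminescence.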
# [9] = qHTS assay to identify small molecule agonists of the TGF-beta/Smad signaling pathway (AID 1346859; active = well fitted activation curve with a large enough effect in the signal ratio in the repeat runs, not every such curve was filed as active; the % refers to the signal ratio; also: series mostly up to about 77 µM)
# Outline: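 Stable Smad binding element-beta-lactamase HEK 293T cells; 5 hr compound exposure at 37 C under 5% CO2; 2 hr room-temperature substrate step; fluorescence excited at 405 nm, collected at 460 nm and 530 nm.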
# [10] = biological target: Thyrotropin-releasing hormone receptor (Homo sapiens) (UniProt P34981); test: qHTS assay to identify small molecule antagonists of the thyrotropin-releasing hormone receptor (TRHR) signaling pathway (AID 1346877; active = well fitted inhibition curve with a large enough effect in the repeat runs, not every such curve was filed as active; also: potency is read from the fitted curve at half-maximal effect; as to activity, negative = inhibition: series mostly up to about 51 µM)
# Chain of Thyrotropin-releasing hormone receptor (Homo sapiens) (P34981 whole entry, looked up): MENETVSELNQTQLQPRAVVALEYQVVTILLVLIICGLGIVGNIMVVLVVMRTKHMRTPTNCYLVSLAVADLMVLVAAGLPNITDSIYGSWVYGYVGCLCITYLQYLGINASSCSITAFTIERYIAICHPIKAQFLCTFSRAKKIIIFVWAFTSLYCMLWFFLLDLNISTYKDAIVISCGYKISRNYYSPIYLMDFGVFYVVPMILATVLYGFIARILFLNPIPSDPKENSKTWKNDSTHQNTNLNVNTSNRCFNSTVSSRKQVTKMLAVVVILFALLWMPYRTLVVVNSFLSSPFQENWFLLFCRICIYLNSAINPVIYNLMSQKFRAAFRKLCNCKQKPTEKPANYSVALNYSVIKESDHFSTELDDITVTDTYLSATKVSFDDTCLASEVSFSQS
# Outline: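 Intracellular calcium fluorescence, read kinetically every second over 3 min, reports TRH-evoked signalling in HEK293 cells carrying TRHR. Test compounds were added 5 min ahead of a 1 nM TRH challenge.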
# [11] = qHTS assay to identify small molecule agonists of the androgen receptor (AR) signaling pathway in the presence of an antagonist - cell viability counter screen (AID 1259379); also: nearly all actives have a fitted effect of over 25% in size; also: potency is read from the fitted curve at half-maximal effect;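 as to activity change, negative = cytotoxicity: MDA-kb2 human breast cancer cells carrying an MMTV luciferase reporter; series mostly up to about 92 µM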
# Outline: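 Cells: MDA-kb2 (MMTV-luc, AR and GR elements), 3,000/well, 5 hr settle. Added: nilutamide 3.0uM final, then compounds (15 conc.). Incubation: 16 hr, 37C, no CO2. Read-out: CellTiter-Fluor, 1 hr, fluorescence.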
# [12] = qHTS assay to identify small molecule agonists of the estrogen receptor alpha (ER-alpha) signaling pathway in the presence of an antagonist - cell viability counter screen (AID 1259386);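 also: cells exposed to compounds for 22 h at 37 °C before the viability read; nearly all actives have a fitted effect of over 30% in size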; also: potency is read from the fitted curve at half-maximal effect; as to activity change, negative = cytotoxicity: series mostly up to about 92 µM
# Outline: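 VM7Luc4E2, stripped-serum pre-culture 5 d; 24hr plating; +ICI-182,780 10.0nM final; cpds 15 conc, 22hr, 37C/5% CO2; CellTiter-Fluor added at 21hr, fluorescence 1hr later.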
# [13] = biological target: Progesterone receptor (Homo sapiens) (UniProt P06401); test: qHTS assay to identify small molecule agonists of the progesterone receptor (PR) signaling pathway (AID 1346784; calls by dose curve; also: nearly all actives have a fitted effect of over 30% in size)
# Chain of Progesterone receptor (Homo sapiens) (P06401 whole entry, looked up): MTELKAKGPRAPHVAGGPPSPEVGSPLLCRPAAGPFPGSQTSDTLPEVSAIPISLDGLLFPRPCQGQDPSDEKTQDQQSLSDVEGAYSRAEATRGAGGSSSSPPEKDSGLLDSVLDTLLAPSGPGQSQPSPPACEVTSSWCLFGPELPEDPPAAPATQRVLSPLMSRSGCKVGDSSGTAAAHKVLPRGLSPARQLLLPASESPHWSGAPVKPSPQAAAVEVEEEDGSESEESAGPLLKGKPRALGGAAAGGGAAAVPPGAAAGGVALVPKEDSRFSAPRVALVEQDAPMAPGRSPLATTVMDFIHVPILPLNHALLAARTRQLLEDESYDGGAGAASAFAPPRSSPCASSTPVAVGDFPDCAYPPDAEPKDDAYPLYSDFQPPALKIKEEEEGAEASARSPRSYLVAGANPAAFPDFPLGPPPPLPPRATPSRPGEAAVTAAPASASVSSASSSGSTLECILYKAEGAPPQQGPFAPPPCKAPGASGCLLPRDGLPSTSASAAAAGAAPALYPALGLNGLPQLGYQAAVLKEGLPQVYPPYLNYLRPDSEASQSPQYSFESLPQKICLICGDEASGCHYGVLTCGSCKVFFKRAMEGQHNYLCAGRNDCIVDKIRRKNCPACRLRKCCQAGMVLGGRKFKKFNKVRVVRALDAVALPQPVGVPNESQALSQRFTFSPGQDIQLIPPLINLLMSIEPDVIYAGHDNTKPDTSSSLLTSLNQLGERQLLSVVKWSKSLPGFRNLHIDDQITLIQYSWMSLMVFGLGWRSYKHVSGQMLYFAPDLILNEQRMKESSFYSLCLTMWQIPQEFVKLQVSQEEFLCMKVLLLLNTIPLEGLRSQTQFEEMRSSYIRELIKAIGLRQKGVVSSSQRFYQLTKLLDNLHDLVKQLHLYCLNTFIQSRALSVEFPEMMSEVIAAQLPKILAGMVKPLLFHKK
# Outline: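 Using charcoal-stripped serum (2%) to limit endogenous steroids, PR-UAS-bla HEK 293T cells received compounds for 16 hr at 37C after 6 hr plating; beta-lactamase FRET fluorescence was recorded following 2 hr substrate loading at room temperature.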
# [14] = biological target: Progesterone receptor (Homo sapiens) (UniProt P06401); test: qHTS assay to identify small molecule antagonists of the progesterone receptor (PR) signaling pathway (AID 1346795; active = well fitted inhibition curve with a large enough effect in the signal ratio in the repeat runs, not every such curve was filed as active; the % refers to the signal ratio; also: potency is read from the fitted curve at half-maximal effect)
# Outline: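 Inhibition of R5020-induced (1 nM final) beta-lactamase reporter signal in PR-UAS-bla HEK293T cells was scored by FRET fluorescence after overnight (16 hr) compound treatment.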
# [15] = qHTS assay to identify small molecule antagonists of the progesterone receptor (PR) signaling pathway - cell viability counter screen (AID 1346798); also: nearly all actives have a fitted effect of over 50% in size; also: potency is read from the fitted curve at half-maximal effect; as to activity change, negative = cytotoxicity: series mostly up to about 92 µM
# Outline: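 ATP content as viability readout: CellTiter-Glo luminescence, 30 min room temperature, in PR-UAS-bla HEK293T cells after 16 hr compound/R5020 treatment at 37C and 5% CO2.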
# [16] = qHTS assay to identify small molecule agonists of the progesterone receptor (PR) signaling pathway - cell viability counter screen (AID 1346799; calls by dose curve; also: nearly all actives have a fitted effect of over 45% in size; also: potency is read from the fitted curve at half-maximal effect)
# Outline: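 Cytotoxicity in PR-bla HEK293T cells: 16 h compound, 37C; CellTiter-Glo added post-FRET read; luminescence after 30 min RT.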
# [17] = biological target: Estrogen receptor beta (Homo sapiens) (UniProt Q92731); test: qHTS assay to identify small molecule agonists of the estrogen receptor beta (ER-beta) signaling pathway (AID 1259377; active = well fitted activation curve with a large enough effect in the signal ratio in the repeat runs, not every such curve was filed as active; the % refers to the signal ratio)
# Chain of Estrogen receptor beta (Homo sapiens) (Q92731 whole entry, looked up): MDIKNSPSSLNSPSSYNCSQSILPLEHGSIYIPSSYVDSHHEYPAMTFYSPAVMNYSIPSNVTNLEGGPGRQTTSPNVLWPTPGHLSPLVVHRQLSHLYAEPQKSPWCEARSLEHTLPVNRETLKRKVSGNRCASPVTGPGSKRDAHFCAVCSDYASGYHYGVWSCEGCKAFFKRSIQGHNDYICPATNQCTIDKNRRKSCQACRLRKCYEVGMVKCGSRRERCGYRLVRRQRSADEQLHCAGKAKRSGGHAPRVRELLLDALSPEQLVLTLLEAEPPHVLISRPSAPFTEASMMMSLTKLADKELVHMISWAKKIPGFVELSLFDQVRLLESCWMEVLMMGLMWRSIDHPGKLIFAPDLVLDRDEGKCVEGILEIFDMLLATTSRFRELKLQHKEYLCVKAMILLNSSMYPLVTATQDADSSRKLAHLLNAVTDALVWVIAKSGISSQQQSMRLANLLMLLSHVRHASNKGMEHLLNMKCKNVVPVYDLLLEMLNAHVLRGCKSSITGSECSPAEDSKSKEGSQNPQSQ
# Outline: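 In HEK293T cells bearing a UAS-beta-lactamase reporter under ER-beta control, DMSO-delivered compounds were incubated for 16 hr at 37C. Activity was detected as fluorescence 2 hours after LiveBLAzer B/G FRET substrate addition.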
# [18] = biological target: Estrogen receptor beta (Homo sapiens) (UniProt Q92731); test: qHTS assay to identify small molecule antagonists of the estrogen receptor beta (ER-beta) signaling pathway (AID 1259378; active = well fitted inhibition curve with a large enough effect in the signal ratio in the repeat runs, not every such curve was filed as active; the % refers to the signal ratio; also: potency is read from the fitted curve at half-maximal effect)
# Outline: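 Antagonist mode: compounds added to beta-lactamase reporter HEK293T ER-beta-UAS cells stimulated with E2 (1nM final), 16 hr at 37C. LiveBLAzer B/G FRET substrate, 2 hours room temperature, fluorescence read-out.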
# [19] = biological target: Androgen receptor (Homo sapiens) (UniProt P10275); test: qHTS assay to identify small molecule agonists of the androgen receptor (AR) signaling pathway in the presence of an antagonist (AID 1259381; calls by dose curve; also: nearly all actives have a fitted effect of over 15% in size; also: potency is read from the fitted curve at half-maximal effect)
# Chain of Androgen receptor (Homo sapiens) (P10275 whole entry, looked up): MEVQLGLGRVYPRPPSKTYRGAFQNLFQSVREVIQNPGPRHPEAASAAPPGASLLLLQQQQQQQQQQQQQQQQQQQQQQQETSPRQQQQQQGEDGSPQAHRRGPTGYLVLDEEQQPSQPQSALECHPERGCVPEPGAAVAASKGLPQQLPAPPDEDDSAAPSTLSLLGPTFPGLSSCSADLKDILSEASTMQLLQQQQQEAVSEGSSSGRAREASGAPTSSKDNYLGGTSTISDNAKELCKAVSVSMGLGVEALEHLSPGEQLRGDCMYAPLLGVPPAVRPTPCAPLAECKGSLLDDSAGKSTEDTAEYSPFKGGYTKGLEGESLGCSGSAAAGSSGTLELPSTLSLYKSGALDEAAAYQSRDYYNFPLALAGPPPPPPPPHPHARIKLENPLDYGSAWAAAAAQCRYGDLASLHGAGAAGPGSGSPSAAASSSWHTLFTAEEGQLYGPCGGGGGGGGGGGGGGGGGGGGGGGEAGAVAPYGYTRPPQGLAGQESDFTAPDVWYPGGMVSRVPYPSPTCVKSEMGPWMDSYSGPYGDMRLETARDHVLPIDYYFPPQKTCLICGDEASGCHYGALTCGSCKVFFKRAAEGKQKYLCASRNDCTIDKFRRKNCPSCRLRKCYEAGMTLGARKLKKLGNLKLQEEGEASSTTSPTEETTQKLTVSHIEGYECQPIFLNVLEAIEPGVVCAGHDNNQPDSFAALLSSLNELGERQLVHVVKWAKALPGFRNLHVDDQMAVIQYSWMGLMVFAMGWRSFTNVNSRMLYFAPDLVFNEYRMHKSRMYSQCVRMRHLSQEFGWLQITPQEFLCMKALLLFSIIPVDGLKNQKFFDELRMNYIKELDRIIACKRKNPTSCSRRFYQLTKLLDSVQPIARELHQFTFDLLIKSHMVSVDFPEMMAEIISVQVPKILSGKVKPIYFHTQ
# Outline: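 MDA-kb2 cells, 3,000/well, rested 5hr at 37C/0% CO2 → nilutamide 3.0uM final or buffer → compounds, 15 conc. → 16hr at 37C → ONE-Glo, 30min RT → luminescence.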
smiles,measurement,setting,value
C=C1CC[C@H](O)C/C1=C\C=C1/CCC[C@]2(C)[C@@H]([C@H](C)CCCC(C)C)CC[C@@H]12,outcome,[1],inactive
same,Potency,[2],17.1 µM (active)
same,Potency,[3],42.9 µM (active)
same,Potency,[4],30.4 µM (active)
same,Potency,[5],inactive
same,Potency,[6],inactive
same,Potency,[7],inactive
same,Potency,[8],inactive
same,outcome,[9],inactive
same,Potency,[10],inactive
Cc1ccc(S(=O)(=O)O)cc1,outcome,[1],inactive
same,Potency,[2],inactive
same,Potency,[11],inactive
same,Potency,[3],inactive
same,Potency,[4],inactive
same,Potency,[12],inactive
same,Potency,[13],inactive
same,Potency,[14],inactive
same,Potency,[15],inactive
same,Potency,[16],inactive
same,Potency,[7],inactive
same,Potency,[8],inactive
same,outcome,[9],inactive
CN(C)C(=S)SC(=S)N(C)C,outcome,[1],inactive
same,Potency,[2],280 nM (active) and 109 nM (active) and 2.66 µM (active)
same,Potency,[11],3.96 µM (active) and inactive
same,Potency,[3],1.25 µM (active) and 2.17 µM (active) and 1.06 µM (active)
same,Potency,[4],1.37 µM (active) and 1.88 µM (active)
same,Potency,[6],inactive
same,Potency,[12],35.3 µM (active) and 3.06 µM (active) and inactive
same,Potency,[13],inactive
same,Potency,[15],994 nM (active) and 969 nM (active) and 750 nM (active)
same,Potency,[16],2.22 µM (active) and 1.22 µM (active) and 266 nM (active)
same,Potency,[7],inactive
same,Potency,[8],inactive
same,outcome,[9],inactive
same,Potency,[10],inactive
C1CCC(C(CC2CCCCN2)C2CCCCC2)CC1 (configuration not stated),outcome,[1],inactive
same,Potency,[17],inactive
same,Potency,[18],18.8 µM (active)
same,Potency,[11],29.8 µM (active)
same,Potency,[3],23.7 µM (active)
same,Potency,[19],inactive
same,Potency,[4],18.8 µM (active)
same,Potency,[5],inactive
same,Potency,[6],inactive
same,Potency,[12],inactive
same,Potency,[13],inactive
same,Potency,[14],29.8 µM (active)
same,Potency,[15],26.6 µM (active)
same,Potency,[16],23.7 µM (active)
same,Potency,[7],26.8 µM (active)
same,Potency,[8],26.8 µM (active)
CC(=O)C(=O)O,outcome,[1],inactive
same,Potency,[2],inactive
same,Potency,[11],inactive
same,Potency,[3],inactive
same,Potency,[4],inactive
same,Potency,[6],inactive
same,Potency,[12],inactive
same,Potency,[13],inactive
same,Potency,[14],inactive
same,Potency,[15],inactive
same,Potency,[16],inactive and 34.4 µM (active)
same,Potency,[7],inactive
same,Potency,[8],inactive
same,outcome,[9],inactive
CC/C(=C(\c1ccccc1)c1ccc(OCCN(C)C)cc1)c1ccccc1,outcome,[1],inactive
same,Potency,[2],23.7 µM (active) [middle of 4 runs]
same,Potency,[11],69 µM (active) and 48.9 µM (active) and 48.6 µM (active)
same,Potency,[3],24.5 µM (active) [middle of 5 runs]
same,Potency,[4],27.3 µM (active) and 21.9 µM (active) and 29.8 µM (active)
same,Potency,[6],inactive
same,Potency,[12],inactive and 61.6 µM (active)
same,Potency,[13],inactive
same,Potency,[8],55.3 µM (active) and inactive
same,outcome,[9],inactive
same,Potency,[10],12.1 µM (active) and inactive
Nc1ccc2c(c1)CN1C(=O)c3ccccc3C1=N2,"activity change, negative = inhibition",[2],-44.1% [at 19 µM] (inactive)
same,Potency,[3],5.8 µM (active)
same,Potency,[19],0.231 µM (active)
same,Potency,[5],0.092 µM (active)
same,cAMP activity change,[6],"-1.34% [at 18.9 µM, stronger effect = higher value] (inactive)"
same,activation,[13],-0.634% [at 19 µM] (inactive)
same,"activity change, negative = inhibition",[14],-14.5% [at 18.9 µM] (inactive)
same,"activity change, negative = cytotoxicity",[15],-15.2% [at 18.9 µM] (inactive)
same,"activity change, negative = cytotoxicity",[16],-25.1% [at 19 µM] (inactive)
same,"activity, negative = inhibition",[10],-0.792% [at 10.5 µM] (inactive)
COc1ccc2c(c1)c(CC(=O)O)c(C)n2C(=O)c1ccc(Cl)cc1,outcome,[1],inactive
same,Potency,[2],inactive
same,Potency,[11],inactive
same,Potency,[19],inactive
same,Potency,[4],inactive
same,Potency,[5],inactive
same,Potency,[6],inactive
same,Potency,[12],inactive
same,Potency,[13],inactive
same,Potency,[14],inactive
same,Potency,[15],inactive
same,Potency,[16],inactive
same,Potency,[7],inactive
same,Potency,[8],inactive
